HPGD inh = blocks human HPGD enzyme activity | P15428 | purified HPGD, NADH fluorescence kinetic, PGE2 substrate | Potency, µM, inactives show top-dose activity change, negative = inhibition, hits mostly inhibitors | 4.3% of 150,000 active; further: potency means the concentration at half of the fitted maximal effect
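20 nM HPGD preincubated 15 min at room temperature with compound in 50 mM Tris-HCl pH 8, 0.01% Tween 20. Started with 1 mM NAD+ and 30 uM prostaglandin E2; NADH fluorescence (360/450 nm) read 5 times over 30-s intervals, last minus first.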
PNC assembly inh = inhibitors of perinucleolar compartment assembly; PC3M PTB-GFP, PNC prevalence imaging, 16 h; hits give low values; activity change (PNC), negative = inhibition, % at 10 µM; 3.1% of 140,000 active; AID 2417;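 active means readout at or below -70, meaning at least 70% loss of cells showing the perinucleolar compartment, a nuclear body marking cancer cells; inconclusive means readout between -30 and a set limit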;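 further: plate controls were DMSO wells for no effect and camptothecin positive control wells for full effect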
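Read-out is percentage of cells bearing a perinucleolar compartment, from automated 20x imaging of fixed, Hoechst-stained PC3M PTB-GFP cells. Cells were seeded 4 h, then exposed 16 h to compound (23 nl of library stock) in duplicate plates.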
Lamin A splicing = LMNA splicing modulation; HeLa LMNA splicing GFP/RFP minigene ratio, 48 h; Potency, µM (series often up to 46.1 µM), inactives show at the top dose ratio change, negative = inhibition, hits mostly inhibitors; 0.01% of 200,000 active; AID 1487; active means well fitted inhibition curve with a large enough effect in the signal ratio, with a control signal flat, not every such curve was filed as active; inconclusive means small, poorly fitted or top-dose-only effect, or effect the other way, or a change in a side signal; the % refers to the signal ratio; further: potency means the concentration at half of the fitted maximal effect
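S3 HeLa stable clones carrying a lamin A-EGFP splicing minigene plus DsRed2 were seeded at 600 cells/well in Opti-MEM with 2% FBS, pin-dosed and incubated 48 h at 37°C. Acumen cytometry (488 nm) gave the GFP/RFP total-intensity ratio.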
Luc counter = blocks Kinase-Glo luciferase, a counter-screen artifact; Q27757; Kinase-Glo luciferase, ATP luminescence, 8 min; Potency, µM (highest dose often 38.3 µM), without a hit: at the top dose activity change, negative = inhibition, hits mostly inhibitors; 0.28% of 200,000 active; AID 1379; active means well fitted inhibition curve with a large enough effect; inconclusive means small, poorly fitted or top-dose-only effect; further: potency means the concentration at half of the fitted maximal effect; nearly all actives have a fitted effect of over 60% in size
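Luminescence was the read-out, taken after 8-minute incubation at ambient temperature. Luciferase turned over luciferin with 10 uM ATP in imidazole pH 7.2 buffer containing KCl, MgCl2, Tween 20 and BSA.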
ALDH1A1 inh = blocks purified human ALDH1A1 activity; Purified ALDH1A1, NADH fluorescence, propionaldehyde substrate; Potency, µM (titrated, usually from 75.3 µM), inactives show top-dose activity, negative = inhibition, usual class: inhibitors; 7.3% of 220,000 active;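 further: potency means the concentration at half of the fitted maximal effect; plate controls were no enzyme wells and a reference inhibitor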
Target sequence (P00352 whole entry, looked up): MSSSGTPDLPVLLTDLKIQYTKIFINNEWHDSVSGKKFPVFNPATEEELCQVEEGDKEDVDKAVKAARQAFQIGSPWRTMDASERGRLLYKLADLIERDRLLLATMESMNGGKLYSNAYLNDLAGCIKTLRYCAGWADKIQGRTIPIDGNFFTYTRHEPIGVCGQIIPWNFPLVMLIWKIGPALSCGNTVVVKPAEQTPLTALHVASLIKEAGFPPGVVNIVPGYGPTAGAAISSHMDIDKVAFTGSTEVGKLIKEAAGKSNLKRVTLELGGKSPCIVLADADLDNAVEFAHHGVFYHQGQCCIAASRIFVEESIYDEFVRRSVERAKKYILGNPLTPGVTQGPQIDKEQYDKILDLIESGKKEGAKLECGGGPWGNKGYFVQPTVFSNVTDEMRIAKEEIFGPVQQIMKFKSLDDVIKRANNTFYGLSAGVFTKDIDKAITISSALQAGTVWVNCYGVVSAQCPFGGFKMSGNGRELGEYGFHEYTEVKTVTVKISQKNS
* hit, by the source's call; [ ] = remark or other dose. Most compounds without a hit are left out; they make up all but 10% or so of the library. Unless noted, the call rests on the fitted dose curve; in most records, active means well fitted inhibition curve with a large enough effect (not every such curve was filed as active); inconclusive means small, poorly fitted or top-dose-only effect, or another doubt; inactive means no such curve, though single readings can be large or run the other way. Unless noted, on the % scale 0 is the no-effect control and ±100 the full control effect.

`COc1ccc2c(c1)C(c1cc(OC)c(OC)c(OC)c1)CC(=O)O2` (stereo not drawn) gave HPGD inh -3%, Luc counter 4%[39.9 µM] and ALDH1A1 inh 8%.
`O=C(N/N=C/c1ccc2c(c1)OCO2)c1ccccn1` gave HPGD inh -21%, PNC assembly inh 106, Lamin A splicing 17%, Luc counter 10µM* and ALDH1A1 inh 4%.
COc1cccc(N2CC(NC(=O)c3cc4ccccc4o3)CC2=O)c1 (stereo not drawn) was read as Lamin A splicing -5%[46 µM].
CCOC(=O)c1ccc(N2N=C(C)/C(=C/C=C/c3ccco3)C2=O)cc1 was read as HPGD inh -25%, PNC assembly inh 29, Lamin A splicing 0%, Luc counter -11% and ALDH1A1 inh 0.22µM*.
Screening O=C(CCN1C(=O)C2C3C=CC(C3)C2C1=O)NCCc1ccccc1 (stereo not drawn) returned HPGD inh -10%, PNC assembly inh -93*, Lamin A splicing -5%, Luc counter -1% and ALDH1A1 inh inconclusive.
`Cc1cc2c(c(=O)o1)[C@H](O)[C@H]1O[C@@H]1C2=O` gave ALDH1A1 inh -9%[13.5 µM].
For Cc1cccc(NC(=O)c2ccc([N+](=O)[O-])s2)c1C the results were HPGD inh -11%, PNC assembly inh inconclusive, Lamin A splicing inconclusive, Luc counter 2% and ALDH1A1 inh 0.89µM*.
For CC(C)CCNC(=O)CCCOc1cc(=O)n(C)c2ccccc12 the results were HPGD inh 16µM*, PNC assembly inh -26, Lamin A splicing inconclusive, Luc counter -1% and ALDH1A1 inh -1%.
Screening CCCCc1nnc(SCc2ccc(OCC)cc2)n1N returned HPGD inh 25µM*, PNC assembly inh 21, Lamin A splicing inconclusive, Luc counter 2% and ALDH1A1 inh 7%.
For N=c1c2c(-c3ccccc3)c(-c3ccccc3)n(Cc3ccccc3)c2ncn1CCCn1ccnc1 the results were HPGD inh -16%, PNC assembly inh -98*, Lamin A splicing inconclusive, Luc counter -2% and ALDH1A1 inh 0%.
COc1ccccc1CN1CC2(CCN(C(=O)c3ccncc3)CC2)C1 was read as HPGD inh -10%, Luc counter -1% and ALDH1A1 inh -5%.
`COc1cc(SC)ccc1C(=O)NCc1ccccc1` gave HPGD inh 25µM*, PNC assembly inh -17, Lamin A splicing -11%, Luc counter -1% and ALDH1A1 inh inconclusive.
COc1ccc(CCNC(=O)CSc2nnc(-c3cccc(C)c3)o2)cc1OC was read as HPGD inh -26%, PNC assembly inh -18, Lamin A splicing 11%, Luc counter -2% and ALDH1A1 inh 18µM*.
For COc1ccccc1/C=C1/SC(=O)N(CCC(=O)Nc2ccc(S(=O)(=O)Nc3nccs3)cc2)C1=O the results were HPGD inh -17%, PNC assembly inh 47, Lamin A splicing 9%, Luc counter -4% and ALDH1A1 inh 25µM*.
`Cc1ccc(-c2nc3cnccn3c2Nc2ccc3c(c2)OCO3)o1` gave HPGD inh -29%, PNC assembly inh inconclusive, Lamin A splicing -9%, Luc counter 2% and ALDH1A1 inh 14µM*.
Screening Cc1cc(Cl)ccc1OCCCC(=O)NCC1CCCO1 (stereo not drawn) returned HPGD inh 11µM*, PNC assembly inh inconclusive, Lamin A splicing 6%, Luc counter -3% and ALDH1A1 inh 10%.
COc1cc(NC(=O)CN2c3ccccc3S(=O)(=O)c3ccccc32)cc(OC)c1 was read as Lamin A splicing -3%[46 µM].
`COCc1nnc(NC(=O)CSc2ccccc2)s1` gave HPGD inh -4%, PNC assembly inh 28, Lamin A splicing 3%, Luc counter -6% and ALDH1A1 inh 3%.
Screening CCC/C=N/NC(=O)C1COc2ccccc2O1 (stereo not drawn) returned Lamin A splicing 2%[46 µM], Luc counter -2% and ALDH1A1 inh inconclusive.
CC(C)Cn1c(-c2csc3c2CCCC3)n[nH]c1=S was read as HPGD inh 28µM*, PNC assembly inh 8, Lamin A splicing 7%, Luc counter -4% and ALDH1A1 inh 35µM*.
For C=CCn1c(SCCN2CCOCC2)nc2c1c(=O)[nH]c(=O)n2C the results were HPGD inh -19%, PNC assembly inh inconclusive, Lamin A splicing -19%, Luc counter 1% and ALDH1A1 inh -6%.
Screening COC(=O)Cc1c(C)c2c(OCc3nn[nH]n3)cc(C)cc2oc1=O returned PNC assembly inh 37, Lamin A splicing 5% and ALDH1A1 inh inconclusive.

Screening results: PubChem, National Center for Advancing Translational Sciences (NCATS)
